According to PubChem BioAssay (NCI):
This is part of a sample that, as a whole, favours compounds with a hit. Of some 83,000 tested, about 20% had one in any assay.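 96-well plates, one dose, 48 hours. Percent growth reported; active if below 10.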 Unmarked numbers belong to inactive results. Calls of active or inactive are those of the source. *1 amine or outer side, *2 acyl side, *3 side chain or, on linkers, in order; H or OH if unused. Where a SMILES comes first, the peptide text is derived from it. [ ]: non-standard residue; d: D form. The star is where a group is joined. X5 = CCC(=O)CC1CC(C)CC(C(=O)[*:2])N1[*:1]; X4 = CCCCCCCCC(C)C(=O)*; Aib = CC(C)(N)C(=O)O; X6 = CC(CN(C)CCO)N*

Legend:
Experiment in all cases: NCI-60 one-dose screen, 48 h (100 = growth as untreated, 0 = no growth, -100 = all killed)
Conditions in all cases: 10 µM unless noted
T-47D breast = tested on: T-47D breast
BT-549 breast = tested on: BT-549 breast
SW-620 colon = tested on: SW-620 colon
MCF7 breast = tested on: MCF7 breast
HCT-116 colon = tested on: HCT-116 colon
HCC-2998 colon = tested on: HCC-2998 colon
KM12 colon = tested on: KM12 colon
MDA-MB-435 melanoma = tested on: MDA-MB-435 melanoma

SMILES | growth (T-47D breast) | growth (BT-549 breast) | growth (SW-620 colon) | growth (MCF7 breast) | growth (HCT-116 colon) | growth (HCC-2998 colon) | growth (KM12 colon) | growth (MDA-MB-435 melanoma)
Cc1ccc(/C=C2\CNC/C(=C\c3ccc(C)cc3)C2=O)cc1 | 14% | -72.2% (active) | -44.1% (active) | 1.76% (active) | -60% (active) | -81.3% (active) | -78.6% (active) | –
N=C1C=C(N)C(=O)c2ccccc21 | -46.1% (active) | -99.1% (active) | -85% (active) | – | -98.7% (active) | -99.5% (active) | -82.4% (active) | -75.7% (active)
O=C1C=C(Cl)C(=O)c2ccccc21 | 14.9% | 98.3% | 98% | 81.3% | – | 125% | 99.4% | 112%
NC(=S)N/N=C\c1nccc2c(C(F)(F)F)cccc12 | 13.9% | 7.77% (active) | 29.8% | 10.5% | 9.27% (active) | 26.6% | – | –
CC(C)Nc1ccc(Nc2ccc(NC(C)C)cc2)cc1 | 31.9% | 53.2% | 47.9% | 28.9% | – | 61.2% | 29.3% | 51.4%
N=C(N)Sc1cccc[n+]1[O-] | 63.1% | 80.3% | 46.9% | 14.6% | – | 74.7% | 55.1% | 62.9%
O=C(c1ccccc1)N(CCCl)C(=O)N(CCCl)C(=O)c1ccccc1 | 86% | 100% | 110% | 101% | 90% | 104% | 102% | –
CCC1CCCCN1C(=S)N/N=C(\C)c1ccccn1 (stereo not given) | 4.58% (active) | 30.8% | 9.32% (active) | 13% | – | 17.9% | 4.56% (active) | 3.24% (active)
NC(=S)Nc1ccc2c(c1)Cc1ccccc1-2 | 81.9% | 79.4% | 94.7% | 70.1% | 94.8% | 97.6% | 95.1% | –
COC(=O)C(=[N+]=[N-])C(=O)c1ccc([N+](=O)[O-])o1 | 89.7% | 101% | 44% | 65.1% | 73.4% | 107% | 94.9% | –
Cc1cc(C)c([I+]c2c(C)cc(C)cc2C)c(C)c1 | 0.613% (active) | -86.4% (active) | -40.1% (active) | -53.7% (active) | -87.1% (active) | -85.5% (active) | -75.9% (active) | –
COc1c(C)c2c(c(O)c1C/C=C(\C)CCC(=O)O)C(=O)OC2 | 44.7% | 35.4% | 21.7% | 23.9% | – | 33.3% | 29.1% | 30.1%
CC(C)N=C(N)/N=C(\N)Nc1ccc2ccc3ccccc3c2c1 | -67.8% (active) | -55.3% (active) | – | -90.5% (active) | 3.26% (active) | -90.9% (active) | -82.2% (active) | -93.7% (active)
Cc1nn(CCO)c(C)c1N=[N+]([O-])c1c(C)nn(CCO)c1C | -3.43% (active) | 50.5% | -61.2% (active) | 4.45% (active) | – | 109% | 81% | -25.4% (active)
O=C(c1ccccc1)C(O)C(Br)(CBr)c1ccccc1 (stereo not given) | 98.6% | 68.4% | – | 81.5% | – | 87.1% | 80.5% | 67.4%
CCNc1nnnn1CC | 106% | 110% | 104% | 95.7% | – | 110% | 110% | 107%
COc1cc(/C=C2\SC(=S)N(/C=C/c3nc4ccccc4[nH]c3=O)C2=O)cc(OC)c1OC | 52.6% | 80.8% | 91.2% | 82.1% | 78.8% | 87.5% | 90.4% | –
CN1CCC(c2ccccc2)(c2ccccc2)C(=O)C1 | 13.7% | 115% | – | 27.7% | 64.8% | 82.1% | 92.2% | 98.9%
Cc1ccc(N2C(=O)C=CC2=O)cc1 | 112% | 105% | -11.5% (active) | – | – | 94.3% | 108% | 117%
S=C(S)OCN1CCOCC1 | 88.1% | 100% | 74.8% | – | 98.8% | 97.4% | – | 88.4%
C1=C(c2ccccc2)c2ccccc2C1 | 92.7% | 99.1% | 97.8% | 109% | – | 91% | 96.3% | 93.1%
O=C(CBr)c1ccc(OC(=O)c2ccccc2)cc1 | 95.7% | 105% | 88.4% | 92.5% | 75.6% | – | – | –
CC1(C)N=c2cc3c(cc2N1c1ccc(Cl)cc1)=Nc1ccccc1N3c1ccc(Cl)cc1 | 25.1% | 44% | 53.5% | 28.9% | -41.3% (active) | 36.9% | 77% | –
S=C(SSC(=S)N1CCOCC1)N1CCOCC1 | 79.8% | 141% | -57.5% (active) | 66.5% | – | 49.6% | 69.5% | 53.6%
CCOC(=O)/C(=C\c1ccc2ccccc2c1)P(=O)(OCC)OCC | 32.4% | 39.8% | 2.35% (active) | 15.3% | – | 13.6% | 39.2% | 24%
CCCOC(=O)c1nc(N(CC2CCCCC2)C(=O)NC)sc1/N=C/c1ccccc1 | 15.2% | 18.9% | – | 3.21% (active) | -25.6% (active) | -78.7% (active) | 7.21% (active) | -46.9% (active)

SMILES | growth (T-47D breast) | growth (BT-549 breast) | growth (SW-620 colon) | growth (MCF7 breast) | growth (HCT-116 colon) | growth (HCC-2998 colon) | growth (KM12 colon) | growth (MDA-MB-435 melanoma)
CN(C)c1ccc(/C=C/c2ccnc3ccccc23)cc1 | 43.1% | 20.2% | 26.9% | 19.9% | – | 72.1% | 29.9% | 2.49% (active)
O=C(c1ccccc1)c1ccc(O)c2ncccc12 | 10.6% | 56.3% | 17.1% | 10.5% | 13.7% | 35.8% | 27% | –
S=c1[nH]c2cc(Cl)ccc2s1 | 90.4% | 100% | 113% | 95.2% | 96.6% | 97.4% | – | –
NNc1ccc(Cl)cc1Cl | 52% | 88.7% | 53.7% | 74.8% | 87.1% | 93.9% | 51.3% | –
C[C@@]1(CO)[C@H](O)CC[C@@]2(C)[C@H]1CC[C@H]1C[C@@H]3C[C@@]12CC[C@@]3(O)COC(=O)CN | 61.8% | 46.3% | 50.9% | 36.9% | – | – | 61.8% | 55.1%
O=[N+]([O-])C=C(c1ccccc1)c1ccccc1 | 66.2% | 76.6% | – | 84.8% | 64% | 87.3% | 66.4% | 23.7%
CN(C)CCN(C)CC(C)(C)C(=O)/C=C/c1ccc(Cl)c(Cl)c1 | -56.7% [100 µM] (active) | -96% [100 µM] (active) | -81.1% [100 µM] (active) | -66.4% [100 µM] (active) | -93.4% [100 µM] (active) | -90.4% [100 µM] (active) | -93.4% [100 µM] (active) | –
CN(C)CCSC1=Nc2ccc(Cl)cc2C(c2ccccc2Cl)N(C)C1 (stereo not given) | 57.9% | 76.4% | 87.4% | 27.8% | 65.1% | 81% | 61.6% | –
CC(C)(C)c1ccc(CCO)cc1 | 106% | 86.1% | 114% | 101% | – | 95.2% | 115% | 89%
O=[N+]([O-])c1ccc(C(Br)c2ccc([N+](=O)[O-])cc2)cc1 | 83.8% | 77.3% | 11.1% | 70.8% | – | 90.4% | 60.3% | 64.8%
CCN1/C(=C/C(C)=C/c2sc3ccc4ccccc4c3[n+]2CC)Sc2ccc3ccccc3c21 | -69.8% (active) | -93.3% (active) | -94.2% (active) | -84.5% (active) | – | -76.1% (active) | -93.6% (active) | -97.2% (active)
CC(/C=N/NC(N)=S)Cc1ccc(C(C)C)cc1 (stereo not given) | 16.6% | 64.1% | 63.5% | 49.9% | 51.4% | 51.9% | 89.5% | –
O=[N+]([O-])c1ccc2c(c1)Cc1ccccc1-2 | 94% | – | 95.8% | 94.8% | 91.3% | 98.3% | 98.3% | 99.4%
O=C1C(=O)c2cc([N+](=O)[O-])ccc2-c2ccccc21 | -35.6% (active) | – | -81.1% (active) | -55.3% (active) | -92.5% (active) | 65.9% | -81.7% (active) | -79.3% (active)
Oc1c(Cl)cc(Cl)cc1C(c1cc(Cl)cc(Cl)c1O)C(Cl)(Cl)Cl | 1.95% (active) | 7.91% (active) | 9.94% (active) | 4.85% (active) | 0.34% (active) | – | -0.332% (active) | –
Fc1ccc(NCCS)cc1 | 103% | – | 102% | 90% | 111% | 96.7% | 98.3% | 107%
CCCCCCCCCCCCCCCCCC[S+](C)CC (stereo not given) | 16.6% | 45.1% | 28.1% | 36.3% | 27.8% | 50.2% | -31.7% (active) | –
O=[N+]([O-])c1ccc(N2CCN(Cc3ccccc3)CC2)c2c1no[n+]2[O-] | 57.5% | -25.5% (active) | -68.2% (active) | 7.84% (active) | – | -14.4% (active) | -52.2% (active) | –
COc1cc(NCc2ccc3nc(N)nc(N)c3c2C)cc(OC)c1OC (tested in a mixture with another compound) | 47.1% | 56.1% | 32.4% | 21.3% | 20.6% | 14.3% | 14.8% | –
Cc1nc([N+](=O)[O-])c(Sc2nncc(-c3ccccc3)n2)n1C | 15.3% | 66.6% | 77.1% | 43.8% | 53.2% | 98.3% | 104% | –
c1ccc(-c2cccc(-c3ccccn3)n2)nc1 | 38.1% | – | 29.6% | 14.1% | 6.59% (active) | 18.7% | 27.6% | 33.9%
O=C(O)c1ccc2c(c1)C(=O)c1ccccc1C2=O | 99.7% | 107% | 97% | 97.7% | 106% | 104% | 98.9% | –
CCCCCCCCC(C)C(=O)N1CCCC1C(=O)N1C(CC(=O)CC)CC(C)CC1C(=O)NC(C)C(=O)NC(C)(C)C(=O)NC(C)(C)C(=O)NC(C(=O)NC(C)C(=O)NC(C)(C)C(=O)NC(C)(C)C(=O)NC(C)CN(C)CCO)C(C)CC (stereo not given) (X4-P[X5]A[Aib][Aib]IA[Aib][Aib]-X6; configuration not given here) | -16.5% (active) | -80.3% (active) | -81.4% (active) | -80.7% (active) | -88.8% (active) | – | -75.8% (active) | –
N#Cc1c2ccccc2nc2ccccc12 | 101% | 114% | 98.4% | 101% | 105% | – | 108% | –
OC(c1cc2ccc(C(F)(F)F)cc2c2cc(C(F)(F)F)ccc12)C1CCCCN1 (stereo not given) | -90.5% (active) | – | -100% (active) | -90.8% (active) | – | -86.7% (active) | -97.3% (active) | -100% (active)
COc1cc([C@@H]2c3cc4c(cc3[C@H](OC3OC5COC(c6ccccc6)OC5C(O)C3O)[C@H]3COC(=O)[C@H]23)OCO4)cc(OC)c1OC (stereo not given in full) | 107% | – | 43.9% | 10.5% | 12.3% | -5.24% (active) | – | 22.7%
